# Out of some 310,000 compounds screened, about 14,000 (4.5%) showed an effect of 50% or more. The effect is printed as a negative number. The entries come from a sample that favours strong results as a whole.
# Biological target: human ether-à-go-go-related gene (hERG) potassium channel (human, UniProt Q12809)
# Experiment: primary screen, population patch clamp on CHO cells stably expressing hERG; higher = less effect of the substance
# 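Note: peak tail current of the secondary pulse compared with the same well before compound.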
# Chain of human ether-à-go-go-related gene (hERG) potassium channel (Q12809 whole entry, looked up): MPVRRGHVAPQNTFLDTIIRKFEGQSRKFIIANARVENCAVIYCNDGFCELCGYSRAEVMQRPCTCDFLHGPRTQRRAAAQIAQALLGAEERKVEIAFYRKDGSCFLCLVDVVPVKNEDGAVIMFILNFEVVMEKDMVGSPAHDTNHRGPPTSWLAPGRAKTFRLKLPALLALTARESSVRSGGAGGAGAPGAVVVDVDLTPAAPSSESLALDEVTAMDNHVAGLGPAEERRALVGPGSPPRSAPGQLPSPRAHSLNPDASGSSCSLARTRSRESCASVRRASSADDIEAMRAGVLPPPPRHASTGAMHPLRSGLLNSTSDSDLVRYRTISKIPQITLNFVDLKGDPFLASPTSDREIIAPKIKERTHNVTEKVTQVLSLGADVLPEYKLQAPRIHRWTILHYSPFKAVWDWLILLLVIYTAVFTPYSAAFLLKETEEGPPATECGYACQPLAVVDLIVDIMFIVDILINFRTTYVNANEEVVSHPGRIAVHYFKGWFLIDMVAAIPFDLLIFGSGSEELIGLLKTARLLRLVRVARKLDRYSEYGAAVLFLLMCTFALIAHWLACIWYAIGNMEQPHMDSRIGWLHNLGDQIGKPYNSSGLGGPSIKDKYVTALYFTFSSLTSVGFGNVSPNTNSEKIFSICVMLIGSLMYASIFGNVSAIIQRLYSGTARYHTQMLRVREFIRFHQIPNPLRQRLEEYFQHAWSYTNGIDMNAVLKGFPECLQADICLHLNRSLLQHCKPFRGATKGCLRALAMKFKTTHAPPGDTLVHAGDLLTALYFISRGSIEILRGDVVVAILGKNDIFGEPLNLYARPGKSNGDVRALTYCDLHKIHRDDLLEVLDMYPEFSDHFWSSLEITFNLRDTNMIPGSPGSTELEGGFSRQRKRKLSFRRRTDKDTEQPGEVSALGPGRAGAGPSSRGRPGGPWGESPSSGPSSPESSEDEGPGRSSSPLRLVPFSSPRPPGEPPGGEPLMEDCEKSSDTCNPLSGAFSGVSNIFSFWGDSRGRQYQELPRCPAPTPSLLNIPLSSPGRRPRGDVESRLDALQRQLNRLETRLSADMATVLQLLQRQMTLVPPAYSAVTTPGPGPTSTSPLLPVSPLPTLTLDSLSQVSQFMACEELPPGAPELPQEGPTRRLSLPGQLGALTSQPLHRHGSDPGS
row,SMILES,"hERG current change (%, negative = inhibition) at 10uM [%]"
1,O=C(COc1ccccc1C(=O)NCC1CCCO1)Nc1ccc(Cl)cc1Cl (stereo not shown),-14
2,COc1ccccc1CN1CCN(Cc2cc(OC)c(OC)cc2OC)CC1.O=C(O)C(=O)O,-11.2
3,COc1ccc(F)cc1C(=O)C1CCCN(C(=O)C2=C(C)OCCO2)C1 (stereo not shown),1.15
4,Cc1ccc(S(=O)(=O)N2CCN(C(=O)c3ccc(-n4cncn4)c([N+](=O)[O-])c3)CC2)cc1,-52.5
5,CCn1c(SCc2nnc(-c3ccccc3)o2)nnc1-c1ccc(S(=O)(=O)N2CCCC2)cc1,-34.6
6,CCOc1ccc(NC(=O)NCC2CCN(Cc3ccc(F)cc3)CC2)cc1,-76.4
7,CCC1Oc2ccc(C)cc2N(CC(=O)NCCC2=CCCCC2)C1=O (stereo not shown),-16
8,CN(CC(=O)NCc1ccc(F)cc1)S(=O)(=O)c1cccc2nsnc12,-21.1
9,O=C(O)C(=O)O.O=C(c1ccco1)N1CCN(Cc2ccccc2F)CC1,3.7
10,Cn1cnc2cc(NCc3ccccc3Cl)ccc21,-35
11,O=C(c1ccccc1)c1c[nH]c2ccccc12,14.6
12,CC1=C(C(=O)OC(C)C)C(c2ccccc2)NC(=S)N1C (stereo not shown),2.43
13,CCCCNC(=O)CCC(=O)Nc1ccc2nc(N3CCCCC3)cc(C)c2c1,-18.5
14,C/C=C(\C)c1nnc(NC(=O)OCC)s1,8.46
15,CCn1cc(CNC(=O)c2cc(-c3cc(OC)ccc3OC)nc3ccccc23)c(C)n1,-53.9
16,COc1ccccc1C(=O)NCC(=O)OCC(=O)c1cccc2ccccc12,4.06
17,CCOC(=O)c1cccc(NC(=O)CSc2nnc(COc3ccc(Cl)cc3)o2)c1,16.3
18,COc1ccc(-c2nc(SC(CC(=O)NCCN3CCOCC3)c3cccs3)n[nH]2)cc1 (stereo not shown),1.08
19,Cc1ccc(S(=O)(=O)NCCSCc2ccco2)cc1,-4.42
20,O=C1CCCCC1C(Nc1ccc(Br)cc1)c1ccccc1 (stereo not shown),4.34

row,SMILES,"hERG current change (%, negative = inhibition) at 10uM [%]"
1,O=[N+]([O-])c1cccc(OCC(O)CN2CCN(S(=O)(=O)c3cc(Cl)ccc3Cl)CC2)c1 (stereo not shown),-31.3
2,CCOCC(=O)N1CCN(c2ccc([N+](=O)[O-])cc2)CC1,-71.8
3,CCCNC(=O)c1ccc2c(=O)n3c(-c4ccc(C)cc4)csc3nc2c1,5.26
4,Cc1nc([N+](=O)[O-])c(N2CCOCC2)n1Cc1ccccc1,9.64
5,COCc1ccc(C(=O)N2CCCC(N3CCN(c4ccccc4C)CC3)C2)s1 (stereo not shown),-34.7
6,Cc1ccc(N2CCN(CCc3ccccc3)CC2)cc1,-36.2
7,COc1ccc(Cl)cc1N(CC(=O)NCC(C)C)S(=O)(=O)c1ccc(C)c([N+](=O)[O-])c1,8.34
8,COc1ccc(CN2C(=O)CCC(C(=O)O)C2c2ccccc2)cc1 (stereo not shown),25.6
9,COc1ccc(NC(=O)c2c(NC(=O)CNCc3ccco3)sc3c2CCC3)cc1,17.8
10,O=S(=O)(c1ccc(NC(=S)N2CCN(c3ccc(O)cc3)CC2)cc1)N1CCOCC1,2.83
11,COc1ccc(-n2ncc3c(N4CCc5ccccc54)ncnc32)cc1,0.927
12,O=C(c1ccoc1)N1CCCC(N2CCN(c3cccc(C(F)(F)F)c3)CC2)C1 (stereo not shown),-55.5
13,CN(C(=O)c1ccc(OC2CCN(CCc3ccccc3)CC2)cc1)C1CCOCC1,-9.93
14,CCN1CCc2c(C#N)c(N3CCOCC3)nc(N3CCOCC3)c2C1,5.21
15,Cc1ccc(-c2sc(-c3ccccc3)nc2CC(=O)Nc2ccccc2F)cc1,6.09
16,Cc1ccc(N(Cc2ccccc2)C(=O)c2ccc(C)c(S(=O)(=O)N3CCOCC3)c2)cc1,-18
17,Cc1cc(C)n(-c2nc(C)nc3c2cnn3-c2ccccc2)n1,13
18,O=C(NC1CCCCCC1)c1ccc(CS(=O)(=O)Cc2ccc(F)cc2)o1,3.52
19,CC(=O)N1CCN(c2ccc(NC(=O)c3ccc([N+](=O)[O-])cc3)cc2)CC1,1.37
20,Cc1c(OC(C(=O)O)c2ccccc2)ccc2c1oc(=O)c1ccccc12 (stereo not shown),17.3

# Reference: paper PMC4336329 (PLoS ONE, 2015)
